# An excerpt weighted towards active compounds, which were near 0.96% of everything screened.
# Resorufin fluor = qHTS Assay for Spectroscopic Profiling in Resorufin Spectral Region. max dye-equivalent concentration, M. 0.04% of 59,000 active. Compound fluorescence, resorufin region 547/598 nm, buffer; active compounds read high
#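 Tris 100 mM pH 8.0; compound added, 15 min RT; CCD imager read, ex 547 nm/em 598 nm; signal normalized to resorufin standard curve (six concentrations per plate) as dye-equivalent concentration.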
# Texas Red fluor = qHTS Assay for Spectroscopic Profiling in Texas Red Spectral Region. 0.06% of 59,000 active. Compound fluorescence, Texas Red channel, 547/618 nm; active compounds read high. max dye-equivalent concentration, M. AID 587, 2007; in the data active means max dye-equivalent concentration above about 10 nM; inconclusive means between about 1.1 nM and that limit
#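 Pin-transferred compounds and Texas Red standards go into 100 mM Tris buffer, pH 8.0. After 15 min at room temperature, plates are imaged with 547/618 nm filters. Each value is a dye-equivalent concentration derived from the per-plate dye curve.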
# A488 fluor = qHTS Assay for Spectroscopic Profiling in A488 Spectral Region | compound autofluorescence, A488 spectral region, dye equivalency; Compound Type: qHTS ECL - MLSMR | max dye equivalency, M | 0.1% of 59,000 active | AID 591, 2007
#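 Spectroscopic profiling in the A488 region: compounds in pH 8.0 Tris (100 mM), 15 min RT, CCD imaging with 480 nm excitation and 540 nm emission; responses normalized against A488 dye standards.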
# Rhodamine autofl = qHTS Assay for Spectroscopic Profiling in Rhodamine Spectral Region. Rhodamine-region fluorescence, 547/598 nm, Tris buffer; active compounds read high. max dye-equivalent concentration, M. 0.05% of 59,000 active. AID 594, 2007; in the data active means max dye-equivalent concentration above about 11 nM; inconclusive means between about 1.1 nM and that limit
#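 Compound fluorescence in 100 mM Tris, pH 8.0, read after 15 min at room temperature with 547 nm excitation and 598 nm emission. Output is dye-equivalent concentration from an on-plate rhodamine standard series.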
# Fluorescein fluor = qHTS Assay for Spectroscopic Profiling in Fluorescein Spectral Region; Compound autofluorescence, 480/540 nm, fluorescein-equivalent; active compounds read high; max fluorescein-equivalent concentration, M; 0.91% of 59,000 active; in the data active means max fluorescein-equivalent concentration above about 10 nM; inconclusive means between about 1.1 nM and that limit
#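 Library compounds, added at multiple concentrations to pH 8.0 Tris buffer (100 mM), incubate 15 min at room temperature before CCD imaging at 480 nm excitation and 540 nm emission.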
# A647 autofl = qHTS Assay for Spectroscopic Profiling in A647 Spectral Region. Compound fluorescence, A647 channel (570/671 nm), Tris buffer. max dye-equivalent concentration, M. 59,000 tested, under 10 active. AID 592, 2007;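 further: values scaled relative to a standard on each plate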
#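 Fluorescence read (570 nm ex, 671 nm em) after 15 min RT incubation of compounds in 100 mM Tris buffer, pH 8.0; values expressed as dye-equivalent concentration against a six-point A647 standard series on each plate.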
# The depositor's hits bear a star; i = inactive; ? = inconclusive; ! = a repeat was not active. Unless noted, how the calls were made is not given here.
SMILES,Resorufin fluor,Texas Red fluor,A488 fluor,Rhodamine autofl,Fluorescein fluor,A647 autofl
CCN1C(=O)/C(=C2\C=Cc3ccccc3N2CC)OC1=S,2.16e-08M*,?,3.81e-08M*,2.19e-08M*,8.02e-07M*,1.08e-08
COc1ccc(/C=N\NC(=O)O)cc1,i,?,i,i,?,8.8e-09
CCOC(=O)C1=C(C)NC(C)=C(C(=O)OC)[C@@H]1c1cccc(Cl)c1Cl,i,i,i,i,?,4.01e-08
N#CC1=C(N)C(C#N)(C#N)C(c2cccnc2)C2CCCC=C12 (configuration not stated),i,i,?,i,4.84e-08M*,3.65e-08
O=C(COC(=O)CCc1c[nH]c(=O)[nH]1)Nc1ccccc1,i,i,i,i,1.83e-08M*,1e-09
CN1CCc2c(sc(/N=C/c3ccco3)c2C(N)=O)C1,i,i,?,i,2.47e-08M*,8.6e-09
COc1cc2c(cc1OC)CN(C(=O)CSc1nc(N)c(C#N)cc1C#N)CC2,i,?,i,i,1.89e-08M*,1.5e-09
COc1ccc(CNc2ncncc2-c2ccc(C(=O)N(C)C)cc2)c(OC)c1,i,i,i,i,i,1e-09
COc1cc(/C=C/C(=O)CC(=O)/C=C/c2ccc(O)c(OC)c2)ccc1O,i,i,i,i,?,2.9e-08
N#CC1=C(N)SC(N)=C(C#N)C1c1c(Cl)cccc1Cl,i,i,i,i,i,8e-09
COc1ncc2nc(-c3cn(C)c4ccccc34)c(=O)n(-c3ccccc3)c2n1,i,i,i,i,1.52e-08M*,6.3e-09
O=C(c1ccco1)[C@@H]1[C@@H]2C(=O)N(c3ccccc3)C(=O)[C@@H]2C2c3ccccc3C=CN21 (some centres not stated),i,i,i,i,1.76e-08M*,4e-09
COc1ccc(C(=O)N2CCC3(CC2)CN(c2cccc(-c4ccccc4)c2)C3)cc1,i,i,i,i,i,1.4e-09
CCC(=O)O[C@@H]1[C@H](C)O[C@H](O[C@H]2[C@@H](N(C)C)[C@H](O)[C@@H](O[C@@H]3[C@@H](CC=O)C[C@@H](C)[C@@H](O)/C=C\C=C/C[C@@H](C)OC(=O)C[C@@H](OC(=O)CC)[C@H]3OC)O[C@H]2C)C[C@]1(C)O,i,i,i,i,?,5.9e-09
CCCOc1ccc(-c2nnc(-c3ccncc3)o2)cc1,i,i,i,i,?,5.95e-08
COCCCNC(=O)C(C#N)c1nc2ccccc2nc1N1CCN(Cc2ccccc2)CC1 (configuration not stated),i,i,i,i,i,3e-08
O=C(O)CCCCCC[C@@H]1C(=O)NC(=O)N1CC[C@@H](O)C1CCCCC1,i,i,i,i,i,1e-09
N#CC1=C(N)C(C#N)(C#N)C(c2ccc[nH]2)C2CCCC=C12 (configuration not stated),i,i,i,i,1.28e-08M*,1e-09
CN(C)c1ccc(/C=C/C(O)=C2/C(=O)N(C)C3(C)CC2c2ccccc2O3)cc1 (configuration not stated),i,i,i,i,1.6e-08M*,1e-09
Cc1c(CN2CCCCC2)c(O)n(CCCO)c(=O)c1C#N,i,?,i,i,1.63e-08M*,3.9e-09
O=C(c1ccco1)N1CCC2(CCN(Cc3nccs3)CC2)CC1,i,i,i,i,i,1.96e-08
CN1Cc2sc(N)c(C#N)c2CC1(C)C,i,?,?,?,3.1e-08M*,1e-09
CC(=Nc1cccc(O)c1)c1sc2ccccc2c1O,i,i,i,i,1.91e-08M*,1e-09
N#CC(C(=O)NC1CCCCC1)c1nc2ccccc2nc1N1CCN(c2ccc(F)cc2)CC1 (configuration not stated),i,i,2.01e-08M*,i,3.52e-07M*,3e-09
C[N@@+]1(CC[N@@+]2(C)CCC[C@H]2c2cccnc2)CCC[C@@H]1c1cccnc1,i,i,i,i,i,2.5e-09
SMILES,Resorufin fluor,Texas Red fluor,A488 fluor,Rhodamine autofl,Fluorescein fluor,A647 autofl
CC(=O)Nc1nc2ncc(C=O)nc2c(=O)[nH]1,i,i,i,i,i,3.8e-09
C=CCNC(=O)C(C#N)c1nc2ccccc2nc1N1CCCCCC1 (configuration not stated),i,i,i,i,1.26e-08M*,1e-09
COc1cccc(C2=CC(c3ccc(C)cc3)n3ncnc3N2)c1 (configuration not stated),i,?,i,i,1.03e-08M*,6.2e-09
O=S(=O)(Nc1nc2ccccc2[nH]1)c1ccc(Cl)cc1,i,i,i,i,i,5.77e-08
COC(=O)C(C#N)c1nc2ccccc2nc1N1CCCC1 (configuration not stated),i,i,i,i,i,1e-09
Cn1c(=O)c2[nH]c(COCc3nc4c([nH]3)c(=O)n(C)c(=O)n4C)nc2n(C)c1=O,i,i,i,i,?,1e-09
CCCCNC(=O)C(C#N)c1nc2ccccc2nc1N1CCN(Cc2ccc3c(c2)OCO3)CC1 (configuration not stated),i,i,i,i,?,1e-09
Cc1ccc(-n2c3c(cc(C(=O)NC4CCSC4=O)c2=O)C(=O)CCC3)cc1 (configuration not stated),i,i,i,i,1.06e-08M*,1.7e-09
CCN1CC=C2C(C1)C(c1ccc(Cl)s1)C(C#N)=C(N)C2(C#N)C#N (configuration not stated),i,i,?,i,8.56e-08M*,1e-09
COc1cccc(N2C(=O)C3CC=C(Cl)CC3C2=O)c1 (configuration not stated),i,i,i,i,1.46e-08M*,2.49e-08
COc1ccccc1-c1cc(Nc2ccn[nH]2)ncn1,i,i,i,i,?,1e-09
C=C[C@@](C)(O)CC[C@H]1[C@]2(C)CCCC(C)(C)[C@H]2CC[C@]1(C)O,i,i,i,i,?,1.01e-08
C[C@H](Oc1ccc(Oc2cnc3ccc(Cl)cc3n2)cc1)C(=O)O,i,i,i,i,?,1e-09
CN1CCc2c(sc(/N=C/c3cccs3)c2C(N)=O)C1,i,?,i,i,1.08e-08M*,1.6e-09
CN1C(=O)c2cccc(NCCCN3C(=O)c4ccccc4C3=O)c2C1=O,i,i,?,i,6.66e-08M*,1e-09
C=CCn1c(O)c(CN2CCN(Cc3ccccc3)CC2)c(C)c(C#N)c1=O,i,i,i,i,2.14e-08M*,1e-09
N#Cc1c(/N=C/c2cccs2)sc2c1CCC2,i,i,i,i,?,2.5e-08
Cc1nnc2sc(-c3ccc(NC(=O)c4ccc(-c5ccc(Cl)cc5Cl)o4)cc3)nn12,?,?,i,?,1.22e-08M*,2.79e-08
O=C(c1ccc(N2C(=O)C3CC=C(Cl)CC3C2=O)cc1)N1CCCCC1 (configuration not stated),i,i,i,i,i,4.48e-08
